Assay outcomes from PubChem BioAssay.
Giardia FBPA inh – Giardia lamblia aldolase inhibition; 290,000 compounds, 0.71% hits; AID 2451; Potency, µM (doses to about 59.6 µM), actives largely listed as inhibitors; purified Giardia FBPA; further: nearly all actives have a fitted effect of over 55% in size
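40 nM FBPA preincubated 10 min at RT with compound (up to 57.5 uM final), then substrate plus GAPDH/TPI/NAD/arsenate coupling and diaphorase/resazurin added. Fluorescence read after 20 min at RT, 525/598 nm.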
Cruzain inh Det – blocks cruzain activity in presence of Triton detergent | P25779 | purified cruzain, Z-FR-AMC fluorescence, 0.01% Triton | Potency, µM, most hits filed as inhibitors | 200,000 compounds, 0.43% hits | AID 1478; further: nearly all actives have a fitted effect of over 40% in size
Target sequence (P25779 123-467 limits assumed): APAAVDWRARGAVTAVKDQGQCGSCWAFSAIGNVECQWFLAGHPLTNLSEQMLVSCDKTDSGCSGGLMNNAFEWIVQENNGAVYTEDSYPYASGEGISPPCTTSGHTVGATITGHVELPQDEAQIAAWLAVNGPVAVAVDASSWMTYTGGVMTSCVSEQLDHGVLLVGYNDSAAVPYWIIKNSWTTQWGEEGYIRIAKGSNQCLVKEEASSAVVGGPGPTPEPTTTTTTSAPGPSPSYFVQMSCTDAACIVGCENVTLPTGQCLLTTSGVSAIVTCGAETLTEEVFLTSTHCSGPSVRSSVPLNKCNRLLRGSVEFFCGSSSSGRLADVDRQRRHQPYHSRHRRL
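In this qHTS format, compounds are incubated with 1.5 nM cruzain for 15 min at room temperature before 2 uM Z-FR-AMC is added. Release of AMC is followed at 360/450 nm, and progress is taken as the 60 s fluorescence difference.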
Cruzain noTriton – blocks cruzain activity in detergent-free assay; P25779; purified cruzain, Z-FR-AMC fluorescence, no detergent; Potency, µM, usual class: inhibitors; 200,000 compounds, 2.3% hits; further: nearly all actives have a fitted effect of over 40% in size
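Detergent-free condition (0.00005% Triton X-100) in acetate buffer pH 5.5 with DTT. 1.5 nM enzyme and compound were pre-mixed 15 min, then 2 uM Z-FR-AMC substrate added; reaction progress from fluorescence change between first and third reads (60 s).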
Hits are given with their value; . = inactive; ? = inconclusive; / = not tested or not shown; ! = a repeat was not active. Many of the other results were omitted from the sample, so hits are more common in it than they were. The call rests on the fitted dose curve; in most records, active means well fitted curve in the direction sought with a large enough effect; inconclusive means small, poorly fitted or top-dose-only effect, or another doubt; inactive means no such curve, though single readings can be large; an effect the other way counts as inactive or inconclusive.

SMILES | Giardia FBPA inh | Cruzain inh Det | Cruzain noTriton
CC(=O)Nc1ccn(C2OC(C(COC(C)=O)NC(=O)C(CCCCNC(=O)OCc3ccccc3)NC(=O)OC(C)(C)C)C(OC(C)=O)C2OC(C)=O)c(=O)n1 (stereo not given) | . | / | /
Cc1cc(-c2nnc(SCC(=O)c3ccc(Cl)cc3)o2)no1 | . | . | 25µM
CCCCNC(=O)C1CCN(Cc2ccc(OCc3ccccc3)c(OC)c2)CC1 | . | / | /
CC1COC2=C1C(=O)C(=O)c1c2ccc2c1CCCC2(C)C (stereo not given) | 1.6µM | . | ?
CCOC(=O)c1oc2ccccc2c1NC(=O)COc1cccc(OC)c1 | . | . | .
CC(=O)c1cc(C)oc1C | / | . | .
CC(C)c1cnc2c(c1SCC(=O)c1ccccc1)c(=O)n(C)c(=O)n2C | / | . | .
COc1ccccc1NS(=O)(=O)c1cc(NC(=O)Nc2cccc(C)c2)ccc1N1CCCCC1 | . | . | 5µM
COc1ccc(CN(Cc2ccco2)C(=O)COc2ccccc2OC)cc1 | / | . | .
O=C(NCCCN1CCOCC1)c1sc2cc(Cl)ccc2c1Cl | . | / | /
Cc1cc(C)cc(Nc2sc(C(=O)c3ccccc3)c(N)c2S(=O)(=O)c2ccccc2)c1 | / | . | 10µM
Cc1ccc(Nc2sc(C(=O)c3ccccc3)c(N)c2C(N)=O)cc1 | / | . | .
Cc1c(C(=O)NCc2ccc3c(c2)OCO3)oc2ccc(S(=O)(=O)N3CCCCC3)cc12 | . | . | ?
Cc1cc(C)n(C)c(=O)c1C#N | . | / | /
Cc1nn2c(=O)cc(COC(=O)COc3ccccc3C)nc2s1 | / | . | .
Cc1cc(C)nc(NC(=NCCc2c[nH]c3ccccc23)NC(=O)Nc2cccc([N+](=O)[O-])c2)n1 | . | . | 10µM
O=C(CSc1nnc(-c2ccc(F)cc2)o1)c1ccc2c(c1)OCCO2 | . | . | 12.6µM
O=Nc1ccc(Nc2ccccc2)cc1 | / | 7.1µM | 7.9µM
Cc1cc(C)c(NC(=O)COc2ccccc2C(=O)Nc2ccc3c(c2)oc2ccccc23)c(C)c1 | . | . | 5µM
Cc1cnc(CNc2nc(-c3ccc(N(C)C)cc3)nc3ccccc23)cn1 | . | . | .
O=C(Nc1nnc(SCc2ccccc2)s1)c1cc2c(s1)CCCC2 | . | . | ?
c1ccc(OCCOCCN2CCOCC2)cc1 | . | . | .
CCSc1nnc(NC(=O)c2ccc3c(c2)OCO3)s1 | . | . | 25µM
CC1(C)CCC[C@@](C)([C@H]2CC[C@]3(C)[C@@H]2[C@H](O)CC2[C@@]4(C)CC[C@H](O)C(C)(C)[C@@H]4[C@@H](O)C[C@]23C)O1 (stereo not given in full) | . | / | /
c1cc2ccc3cccc4ccc(c1)c2c34 | / | . | .
SMILES | Giardia FBPA inh | Cruzain inh Det | Cruzain noTriton
c1ccc2c(c1)c1cccc3ccc4cccc2c4c31 | / | . | 15.8µM
N#CCSc1nc2ccc(N3CCCCC3)cc2c(=O)n1Cc1ccccc1 | . | . | 25µM
COc1cc([C@@H]2CC(=O)c3c(O)cc(O)cc3O2)ccc1O | . | / | /
O=C(SCc1cccc2ccccc12)c1ccc(Cl)cc1 | / | . | .
CCSc1nnc(NC(=O)c2cc(-c3ccc(C)c(C)c3O)n[nH]2)s1 | . | . | 4µM
O=C(/C=C/C#Cc1cccc(NS(=O)(=O)c2ccccc2)c1)NO | . | / | /
Cc1cccc(NC(=O)/C(C#N)=C/c2cn(CC(=O)NCc3ccco3)c3ccccc23)c1 | . | . | 10µM
Cc1ccc(CN2CCSc3ccc(C(=O)Nc4ccc(F)cc4F)cc32)cc1 | / | . | ?
CCOC(=O)c1c(-c2ccc(C)o2)csc1NC(=O)CSc1nnc(C)s1 | . | . | ?
Cc1cc(O)ccc1Nc1nc2ccccc2nc1Nc1ccc(O)cc1C | ? | . | 10µM
CC(=O)Nc1ccc(NC(=O)c2cc(-c3ccc(C)c(C)c3O)n[nH]2)cc1 | . | / | /
COc1ccc(OC)c(Nc2nc(-c3sc(N)nc3C)cs2)c1 | ? | ? | 25µM
Nc1c(C(=O)c2ccccc2)sc(Nc2ccccc2)c1S(=O)(=O)c1ccccc1 | . | . | 7.9µM
Cc1noc(C)c1-c1ccc2ncnc(NCc3cccc(C(F)(F)F)c3)c2c1 | . | / | /
CCOC(=O)c1ccc(NC(=O)Nc2ccc3c(c2)OCCO3)cc1 | . | . | .
CCOc1ccc(NC(=O)Cn2cc(S(=O)(=O)N3CCN(c4ccccc4F)CC3)c3ccccc3c2=O)cc1 | / | . | 16µM
COc1cccc(-c2nc3c(C#N)c[nH]n3c2NC2CCCCC2)c1 | / | . | .
O=S(=O)(Nc1cccc2cccnc12)c1ccccc1 | 18µM | / | /
O=C(O)C(Cl)(c1ccccc1)c1ccccc1 | / | . | .
CCOC(=O)N1CCN(C(=O)CS(=O)(=O)c2cn(Cc3ccccc3Cl)c3ccccc23)CC1 | . | . | ?
COc1ccc(-n2c(CNc3ccc(C)cc3)nnc2SCC(=O)Nc2nc(-c3ccccc3)cs2)cc1 | / | . | 6.3µM
Cc1nn(-c2ccccc2)c(Cl)c1C1C(C#N)=C(N)Oc2c1c(=O)oc1ccccc21 (stereo not given) | . | . | 16µM
CCOC(=O)c1ccc(CN(Cc2ccc(F)cc2)S(=O)(=O)c2cc(C(=O)Nc3cccc(C(F)(F)F)c3)ccc2F)cc1 | / | . | ?
CCOC(=O)c1ccccc1NC(=O)Cn1c(=O)n(CCCC(=O)NCc2ccc3c(c2)OCO3)c(=O)c2ccccc21 | / | . | .
CCn1cc2nc(SCC(=O)Nc3ccccc3C(F)(F)F)n(Cc3ccc(C)cc3)c(=O)c2n1 | / | . | ?
CSc1nc2ccccc2cc1/C=C(\C#N)c1ccccc1 | . | . | .
N=C(N)SCCSC(=N)N | / | . | .
C[N+](C)(C)c1nc(N)nc2c1ncn2[C@H]1O[C@@H](CO)[C@@H](O)[C@H]1O | / | . | .
CCc1nn(CC(=O)NCc2ccc(OC)cc2OC)c(=O)c2cc3c(OC)cccc3n12 | / | . | .
